Drawing on PubChem BioAssay AID488859 (Sanford-Burnham Center for Chemical Genomics, 2010), this text covers inhibition for 83 compounds.

Hit rate of the full screen: of about 1,400 compounds, about 970 (69%) were called active. Inconclusive results (about 5%) are left out. The set was probably picked from earlier hits. The list is a sample of the results. Values without a mark were called inactive. Rule as the data show it: active = inhibition above about 45%; inconclusive = no clear call, values can overlap the other calls; inactive = below that.

One may read the inhibition as the drop in the measured response relative to a control, in per cent.

In this assay the target is Ubiquitin-conjugating enzyme E2 N (Homo sapiens) (UniProt P61088). In words: UBC13 polyubiquitination inhibitors, single-point retest, confirmation, biochemical, TR-FRET, single concentration (AID 488859). The conditions noted are these: at 10 µM, active compounds read high.
Chain of Ubiquitin-conjugating enzyme E2 N (Homo sapiens) (P61088 whole entry, looked up): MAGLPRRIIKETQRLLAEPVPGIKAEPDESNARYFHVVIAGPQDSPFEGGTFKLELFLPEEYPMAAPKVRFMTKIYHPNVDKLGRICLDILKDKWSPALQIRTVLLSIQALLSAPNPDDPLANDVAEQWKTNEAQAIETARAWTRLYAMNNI
In the case of `C#CCOCCOCCOCCNc1nc(N2CCN(C(=O)[C@H](CCCCN)n3cc([C@@H](N)C(C)CC)nn3)CC2)nc(N2CCN(C(=O)[C@H](Cc3ccc(O)cc3)n3cc([C@@H](N)C(C)CC)nn3)CC2)n1` (stereo partly drawn), the inhibition was 105% (active).

In the case of `COc1ccc(-n2nnnc2-c2nc3ccccc3s2)cc1`, the inhibition is 51.1% (active).

In the case of `O=c1c2c(nc3n1CCCCC3)sc1c(O)cccc12`, the inhibition was 104% (active).

With `O=C(CCCCCN1C(=O)c2cccc3cccc(c23)C1=O)NCc1ccco1`, the inhibition is 50.7% (active).

Take `O=C(COC(=O)Cn1cnc2ccccc2c1=O)NCc1ccccc1Cl`: the inhibition was 57.6% (active).

As to `COc1ccc(C(CNC(=O)c2ccc(S(=O)(=O)Nc3ccccc3F)cc2)N(C)C)cc1` (stereo not drawn), the inhibition is 114% (active).

In the case of `COc1cccc(N(C(=O)c2snc(C(N)=O)c2N)C(C(=O)NCC2CCCO2)c2c[nH]c3ccccc23)c1` (stereo not drawn), the inhibition was 57.9% (active).

As to `C#CCOCCOCCOCCNc1nc(N2CCN(C(=O)C([C@@H](C)CC)n3cc(C(N)COC(=O)C(F)(F)F)nn3)CC2)nc(N2CCN(C(=O)[C@H](CCCCN)n3cc(C(N)CC(C)C)nn3)CC2)n1` (stereo partly drawn), the inhibition is 103% (active).

`CN(C)CCCN(C(=O)c1ccc(S(=O)(=O)N2CCCCCC2)cc1)c1nc2cc3c(cc2s1)OCCO3`: the inhibition is 110% (active).

Turning to `COc1ccccc1NC(=O)CSc1nnc(-c2ccoc2C)n1CCc1ccccc1`, the inhibition was 94.4% (active).

Regarding `CCOC(=O)[C@@H]1[C@H]2COc3cc(OC)ccc3[C@H]2N2C(=O)N(c3ccc(F)cc3)C(=O)[C@]12C`, the inhibition is 1.2%.

Take `CCN(CC(=O)NCc1cccs1)C(=O)c1cccc(S(=O)(=O)Nc2ccccc2OC)c1`: the inhibition was 106% (active).

For the compound `Cc1ccc(N(C(=O)c2snc(C(N)=O)c2N)C(C(=O)NCC2CCCO2)c2c[nH]c3ccccc23)cc1` (stereo not drawn), the inhibition is 70.6% (active).

`CN(C)c1ccnc2sc3c(=O)n(Cc4ccccc4)cnc3c12`: the inhibition is 57.1% (active).

For the compound `CCOCCCNC(=O)c1cn(CC(C)C)c(=O)c2c1c1ccccc1n2C`, the inhibition was 37.9%.

In the case of `C#CCOCCOCCOCCNc1nc(N2CCN(C(=O)C([C@@H](C)O)n3cc([C@@H](N)CCCCN)nn3)CC2)nc(N2CCN(C(=O)[C@H](CCCCN)n3cc(CN)nn3)CC2)n1` (stereo partly drawn), the inhibition was 113% (active).

Regarding `COc1ccnc2c1c(=O)n(Cc1cccc(F)c1)c(=O)n2C`, the inhibition was 52.3% (active).

With `Cc1ccc(C(=O)N/C(=C/c2ccc(-c3cccc([N+](=O)[O-])c3)o2)C(=O)NCCCN(C)C)cc1`, the inhibition was 78% (active).

As for `CSCCC(NC(=O)c1ccc(Cl)cc1Cl)C(=O)NNC(=O)c1csc(N2CCOCC2)n1` (stereo not drawn), the inhibition is 55.6% (active).

With `Cc1cc(C)c(NC(=O)C[N+](C)(C)CC(O)COc2cccc3ccccc23)c(C)c1` (stereo not drawn), the inhibition is 60.3% (active).

As for `CCCCN(C)CCCNC(=O)c1cc(-c2cccs2)nc2ccccc12`, the inhibition was 45.7% (active).

As to `c1ccc2c(CCN3CCNC[C@H]3Cc3cccc4ccccc34)cccc2c1`, the inhibition was 44.3%.

For the compound `NC[C@H](Cc1ccccc1)NCCc1cc(C(F)(F)F)cc(C(F)(F)F)c1`, the inhibition is 40.1%.

For `NC(N)=Nc1nc(-c2ccccc2)c2cc(Cl)ccc2n1`, the inhibition is 79.9% (active).

For the compound `CCOc1ccc(N(C(=O)c2snc(C(N)=O)c2N)C(C(=O)NCC2CCCO2)c2c[nH]c3ccccc23)cc1` (stereo not drawn), the inhibition is 100% (active).

Regarding `CC[C@@H](C)[C@@H]1CN([C@@H](C)CN2CCC[C@H]2CN2C(N)=NC[C@H]2C(C)C)C(=N)N1CCc1ccc(Cl)c(Cl)c1`, the inhibition is 38.2%.

On to `CCCOc1ccc(Cl)cc1Nc1nc(NCCO)nc(N2CCCC2)n1`, for which the inhibition was 16.5%.

Turning to `O=C(CCCCCn1c(=O)[nH]c2ccccc2c1=O)NCCc1c[nH]c2ccccc12`, the inhibition was 67.3% (active).

Take `CCOC(=O)c1cccc(NS(=O)(=O)c2c(C(=O)N3CCCCCC3)c(C)n(C)c2C)c1`: the inhibition was 43.9%.

Consider `COc1ccc(N(C(=O)c2snc(C(N)=O)c2N)C(C(=O)NC2CCCC2)c2ccco2)cc1OC` (stereo not drawn), for which the inhibition was 96.8% (active).

Take `NC(=O)NC(CC(=O)NNC(=O)c1ccccn1)c1ccc(Cl)cc1` (stereo not drawn): the inhibition is 95.3% (active).

As for `OCCNc1nc(Nc2ccc(Cl)c(Cl)c2)nc2ccccc12`, the inhibition was 92% (active).

Take `CCN1CCN(CCNC(=O)c2ccc(/C=C3/Sc4ccccc4N(Cc4cccc(C)c4)C3=O)cc2)CC1`: the inhibition is 85.6% (active).

For the compound `CC1CN(C(=O)CCC(=O)NCCCN2CCC(Cc3ccccc3)CC2)c2cc(Cl)ccc2O1` (stereo not drawn), the inhibition is 87.8% (active).

On to `CCOC(=O)c1ccc(NC(=O)c2nc[nH]c2C(=O)NCc2ccccc2)cc1`, for which the inhibition was 25.1%.

In the case of `CC(=O)NC(=S)NNC(=O)c1ccc(Br)cc1`, the inhibition was 89.8% (active).

For `O=c1cc(CO)oc(C(Nc2cccc(C(F)(F)F)c2)c2ccccn2)c1O` (stereo not drawn), the inhibition was 88.9% (active).

`CCCC[C@@H]1CN=C(N)N1CCc1cc(C(F)(F)F)cc(C(F)(F)F)c1`: the inhibition is 55.4% (active).

On to `O=c1cc(CO)oc(C(Nc2cccc([N+](=O)[O-])c2)c2ccccn2)c1O` (stereo not drawn), for which the inhibition is 39.1%.

Regarding `CCN(CC)CCC(c1cc(OC)c(OC)c(OC)c1)c1c(OC)cc(OC)c2c(-c3ccccc3)cc(=O)oc12` (stereo not drawn), the inhibition was 35.1%.

Regarding `CCN1C(=NCc2ccc(OC)cc2)N[C@@H](CCc2ccccc2)[C@H](C(=O)NCc2ccc(OC)cc2)[C@H]1C`, the inhibition was 34.8%.

Turning to `CN(C)CCCN(C(=O)c1ccc(S(=O)(=O)N2CCCCCC2)cc1)c1nc2ccc(Br)cc2s1`, the inhibition was 107% (active).

As for `Cc1cccc(OCC(O)CN2CCN(CCN3C(=O)c4cccc5cccc(c45)C3=O)CC2)c1C` (stereo not drawn), the inhibition is 101% (active).

As to `CN1CCC(CN)(N2CCN(c3ccccc3)CC2)CC1`, the inhibition was 48.6% (active).

Consider `Cc1cccc(-c2nc3ccc(C(=O)NCCN4CCN(C)CC4)cc3nc2-c2cccc(C)c2)c1`, for which the inhibition was 72.8% (active).

As for `COc1cccc2sc3cc(NCC[C@@H]4CCCN4C)ccc3c(=O)c12`, the inhibition is 41.3%.

`COc1cccc(Cn2cnc3c([N+](=O)[O-])c(C)c(C)cc32)c1`: the inhibition was 63.7% (active).

`CCOC(=O)N1CCN(C(=O)Cc2ccc(-n3c(=S)[nH]c4ccccc4c3=O)cc2)CC1`: the inhibition was 37.3%.

`Cc1ncc(CO)c(/C=N/NC(=O)c2cccc(S(=O)(=O)N3CCCC3)c2)c1O`: the inhibition was 32.9%.

Regarding `Cc1c(CN2CCC(CO)(CCOc3ccccc3)CC2)[nH]c2ccc(Cl)cc12`, the inhibition is 74% (active).

As for `c1ccc(C[C@H]2CNCCN2CCC23CC4CC(CC(C4)C2)C3)cc1`, the inhibition was 42.5%.

As for `COC(=O)c1cc(-c2cccs2)nc2ccccc12`, the inhibition was 18.1%.

With `CC1CC(C)(C)n2c(O)c(N=NC(N)=S)c3cccc1c32` (stereo not drawn), the inhibition is 107% (active).

For the compound `Cc1cccc(-n2cnc(C(=O)NNC(=S)Nc3ccccc3)c2)n1`, the inhibition is 107% (active).

Consider `CCC(C(=O)NC1CCCC1)N(C(=O)c1snc(C(N)=O)c1N)c1ccc2c(c1)OCCO2` (stereo not drawn), for which the inhibition was 95% (active).

In the case of `C#CCOCCOCCOCCNc1nc(N2CCN(C(=O)CCCCCCCCCCNC(=O)[C@H]([C@@H](C)CC)n3cc(CCCCN=C(N)N)nn3)CC2)nc(N2CCN(C(=O)CCCCCCCCCCNC(=O)[C@H](CO)n3cc(CCCSC)nn3)CC2)n1`, the inhibition is 121% (active).

`CCOc1ccc2nc(N(CCCN(C)C)C(=O)c3ccc(C(=O)c4ccccc4)cc3)sc2c1`: the inhibition is 111% (active).

With `NC(N)=N/N=C/c1ccc(OCc2ccc(Cl)cc2Cl)cc1`, the inhibition is 121% (active).

`CN(C)CC(O)COc1ccc(C(C)(C)c2ccc(OCC(O)CN(C)C)cc2)cc1` (stereo not drawn): the inhibition is 60.5% (active).

Regarding `Cc1ccc(NC2=C(Cl)C(=O)OC2OC(=O)c2ccccc2C)cc1` (stereo not drawn), the inhibition is 62% (active).

For `C#CCOCCOCCOCCNc1nc(N2CCN(C(=O)CCCCCCCCCCNC(=O)[C@H](CCCCN)n3cc(C)nn3)CC2)nc(N2CCN(C(=O)CCCCCCCCCCNC(=O)[C@H](CO)n3cc(CCCSC)nn3)CC2)n1`, the inhibition was 121% (active).

For the compound `CN(C(=O)CN(CCO)CC(=O)N(C)C(C)(C)Cc1ccccc1)C(C)(C)Cc1ccccc1`, the inhibition was 44.3%.

In the case of `Cc1ccccc1C(=O)OC1OC(=O)C(Cl)=C1Nc1ccccc1` (stereo not drawn), the inhibition is 88.9% (active).

For the compound `Cc1ccc(C(C(=O)NCC2CCCO2)N(C(=O)c2snc(C(N)=O)c2N)c2ccc(C(C)C)cc2)o1` (stereo not drawn), the inhibition was 30.4%.

For `C=C1c2c(Cl)ccc(O)c2C(O)=C2C(=O)[C@]3(O)C(O)=C(C(N)=O)C(=O)[C@@H](N(C)C)[C@@H]3[C@@H](O)C12` (stereo partly drawn), the inhibition was 50.8% (active).

`C[C@@H](CN1CCC[C@H]1CN1C(N)=NC[C@@H]1Cc1ccccc1)N1C[C@@H](Cc2ccccc2)N(CCCC2CCCC2)C1=N`: the inhibition is 58.5% (active).

`CCCCN(CCCC)CCC(O)c1cc2c(Cl)cc(Cl)cc2c2cc(C(F)(F)F)ccc12` (stereo not drawn): the inhibition was 56.5% (active).

As to `COc1ccc(/C=N\NC(=O)c2sc(N)nc2C)cc1OC`, the inhibition was 110% (active).

With `CN1CCN(CCCNC(=O)c2ccc(/C=C3\Oc4ccccc4N(Cc4ccc(Cl)cc4)C3=O)cc2)CC1`, the inhibition was 111% (active).

For `CCN(CC)CCNC(=O)c1ccc(NC(=O)c2cc(-c3ccncc3)nc3ccccc23)cc1`, the inhibition was 91.5% (active).

With `COc1ccc(C(CNC(=O)c2cccc(NS(=O)(=O)c3ccc(C)c(F)c3)c2)N2CCCC2)cc1` (stereo not drawn), the inhibition was 94.5% (active).

In the case of `O=S(=O)(c1ccc(NC(=S)NN=C(C2CC2)C2CC2)cc1)N1CCOCC1`, the inhibition was 60.4% (active).

For `COc1ccc2sc(-c3ccccc3OC)c(-c3ccc(OCCN4CCCC4)cc3)c2c1`, the inhibition is 54.8% (active).

On to `CCCCCCCCCCOC(=O)Cn1c(COc2cccc(OC)c2)[n+](C)c2ccccc21`, for which the inhibition is 63.8% (active).

For the compound `Cn1c(C(=O)NCCCN2CCN(c3cccc(Cl)c3)CC2)cc2c(=O)n(C)c3ccccc3c21`, the inhibition was 38.7%.

Take `CCOC(=O)C1=C(c2ccccc2)O/C(=C(/C(=O)OC)C(F)(F)F)S1`: the inhibition was 42.4%.

As for `COc1ccc2sc(-c3ccc(S(C)(=O)=O)cc3)c(C#Cc3cncn3C)c2c1`, the inhibition is 29.5%.

`CC1(C)Cc2ccccc2-c2[nH]c(=S)[nH]c(=O)c21`: the inhibition was 26.2%.

Turning to `Cc1ccc(NC(=O)c2cnc(SCC(=O)NCC3CCCO3)n(C)c2=O)cc1` (stereo not drawn), the inhibition is 95.9% (active).

In the case of `Cc1ccc(-c2noc(CCC(=O)Nc3ccccc3N3CCN(C)CC3)n2)cc1`, the inhibition is 92.8% (active).

`CC(C)n1cnc2c(Nc3cccc(Cl)c3)nc(N(CCO)CCCO)nc21`: the inhibition was 30.6%.

In the case of `C#CCOCCOCCOCCNc1nc(N2CCN(C(=O)C(Cc3ccc(O)cc3)n3cc(C(N)CC(C)C)nn3)CC2)nc(N2CCN(C(=O)C(Cc3ccc(O)cc3)n3cc(C(N)C(C)CC)nn3)CC2)n1` (stereo not drawn), the inhibition is 23.8%.

As to `C#CCOCCOCCOCCNc1nc(N2CCN(C(=O)CCCCCCCCCCNC(=O)Cn3cc(CCCCCN)nn3)CC2)nc(N2CCN(C(=O)CCCCCCCCCCNC(=O)[C@H](CO)n3cc(CCCSC)nn3)CC2)n1`, the inhibition is 129% (active).
